# MCF10A rereplic = inducers of DNA re-replication in MCF 10A breast cells | MCF 10A DNA re-replication, Hoechst nuclear intensity, 48 h | Potency, µM (series often up to 46.1 µM), for the others: top-dose activity, positive = re-replication, hits mostly activators | 350,000 compounds, 2.9% hits | AID 624296; further: % of control where 0% means no effect; nearly all actives have a fitted effect of over 50% in size
# KB-V1 cytotox = kills drug-selected multidrug resistant KB-V1 cells; AID 1347076; 400,000 compounds, 3.4% hits; Potency, µM (doses to about 46.1 µM), usual class: cytotoxic; KB-V1 MDR cells viability, CellTiter-Glo, 72 h; further: on the % scale 0 is the no-effect control and ±100 the full control effect; nearly all actives have a fitted effect of over 60% in size
#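 Following 72 h at 37 degrees C with compound, KB-V1 cell viability was read by CellTiter-Glo luminescence, medium being phenol-red-free DMEM plus 10% FBS; concentration-response parameters came from normalized, curve-fitted qHTS data.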
# Gal4-VP16 FLuc = counter-screen for ROR gamma inhibitors: Gal4-VP16 reporter. Potency, µM (highest dose often 53.6 µM), without a hit: at the top dose activity, negative = inhibition, most hits filed as inhibitors. Drosophila S2 Gal4-VP16 UAS-luciferase, luminescence, 20 h. 310,000 compounds, 3.5% hits;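 further: Gal4-VP16 expression switched on by copper sulfate through the metallothionein promoter; on the % scale 0 is the no-effect control and ±100 the full control effect; nearly all actives have a fitted effect of over 50% in size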
# RORgamma inh = blocks mouse ROR gamma transcriptional activity. P51450. Drosophila S2 Gal4-RORgamma UAS-luciferase reporter, 20 h. Potency, µM (top dose mostly 53.6 µM), for the others: at the top dose activity change, negative = inhibition, actives largely listed as inhibitors. 310,000 compounds, 5.4% hits; further: on the % scale 0 is the no-effect control and ±100 the full control effect; nearly all actives have a fitted effect of over 60% in size
# Target sequence (P51450 whole entry, looked up, the tested form may be a part): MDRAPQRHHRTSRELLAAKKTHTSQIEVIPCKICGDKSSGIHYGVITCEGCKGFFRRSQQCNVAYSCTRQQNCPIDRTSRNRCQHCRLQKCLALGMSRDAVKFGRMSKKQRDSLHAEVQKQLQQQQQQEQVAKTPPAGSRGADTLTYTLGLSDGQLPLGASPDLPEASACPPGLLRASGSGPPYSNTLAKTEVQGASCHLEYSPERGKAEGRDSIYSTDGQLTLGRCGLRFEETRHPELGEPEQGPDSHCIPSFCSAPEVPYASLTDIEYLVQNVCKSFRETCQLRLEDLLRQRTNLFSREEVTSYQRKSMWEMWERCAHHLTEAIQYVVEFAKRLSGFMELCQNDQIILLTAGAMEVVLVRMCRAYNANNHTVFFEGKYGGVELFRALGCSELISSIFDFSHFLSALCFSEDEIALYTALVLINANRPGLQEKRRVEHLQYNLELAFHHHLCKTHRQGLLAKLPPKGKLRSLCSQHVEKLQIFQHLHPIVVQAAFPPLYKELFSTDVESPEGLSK
#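 In this cell-based reporter format, copper sulfate (700 uM final) drives Gal4–ROR gamma fusion expression from a metallothionein promoter in Drosophila Schneider cells; compounds preincubated 1 hr, reporter read after 20 hr at ambient temperature.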
# SW480 rereplic = inducers of DNA re-replication in SW480 colon cancer cells; SW480 DNA re-replication, Hoechst DNA content imaging, 48 h; Potency, µM (doses to about 46.1 µM), for the others: top-dose re-replication activation, actives largely listed as activators; 340,000 compounds, 1.8% hits; AID 624297; further: % of control where 0% means no effect; nearly all actives have a fitted effect of over 55% in size
#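 Quantitative HTS format with DMSO vehicle controls; 48 hr drug incubation at 37 C, then 40 min Hoechst staining and scanning imager measurement at 405 nm excitation.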
# KB-3-1 tox = KB-3-1 parental cell cytotoxicity; KB-3-1 viability, CellTiter-Glo ATP luminescence, 72 h; Potency, µM (top dose mostly 46.1 µM), most hits filed as cytotoxic; 400,000 compounds, 1.4% hits; AID 1347075; further: on the % scale 0 is the no-effect control and ±100 the full control effect; nearly all actives have a fitted effect of over 60% in size
#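 72 h, 37 °C compound treatment of KB-3-1 parental cells; CellTiter-Glo added, 10 min, luminescence read. Data corrected against DMSO-only plates and normalized before curve fitting.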
# Active calls of the source: *; i = inactive; u = inconclusive; x = no result shown; [ ] = remark or other dose. Most compounds without a hit are left out; they make up all but 10% or so of the library. The call rests on the fitted dose curve; in most records, active means well fitted curve in the direction sought with a large enough effect; inconclusive means small, poorly fitted or top-dose-only effect, or another doubt; inactive means no such curve, though single readings can be large; an effect the other way counts as inactive or inconclusive. Potency means the concentration at half of the fitted maximal effect.
SMILES,MCF10A rereplic,KB-V1 cytotox,Gal4-VP16 FLuc,RORgamma inh,SW480 rereplic,KB-3-1 tox
CC(Sc1nnnn1-c1ccccc1)C(=O)Nc1ccc(Cl)cn1 (stereo not drawn),u,18µM*,u,u,-2%,i
O=C(Cn1c(=O)n(CCc2ccccc2)c(=O)c2c3c(sc21)CCCC3)Nc1ccc(F)c(F)c1,x,i,x,x,x,i
CCN(CC)c1ccc(/C=N/OCC(=O)N2CCCc3ccccc32)cc1,16µM*,i,-16%,u,17%,i
Cc1nc(N2CCc3ccccc3C2)[nH]c(=O)c1Cc1ccccc1,-4%,i,2%,44%,3%,i
COc1ccccc1[C@H]1C(c2ccc(F)cc2)=NN(c2ccccc2)[C@@H]1CO,u,i,-10%,1%,3.7µM*,i
Cc1ccc(-c2nn(-c3ccccc3)cc2/C=N/NC(=O)c2ccc(Br)o2)cc1,u,i,4µM*,2.8µM*,-3%,i
Cc1cccc(-c2nc(CS(=O)CC(=O)N3CC(C)CC(C)C3)c(C)o2)c1 (stereo not drawn),0%,u,0%,-5%,-22%,i
O=c1c2c3c(sc2nc(NCCO)n1CCc1ccccc1)CCCCC3,4.6µM*,u,-6%,16%,u,u
C=CCOCC(O)Cn1c(N2CCCC2)nc2c1c(=O)n(C)c(=O)n2C (stereo not drawn),1.3µM*,i,-4%,2%,-36%,i
COc1ccc(OC)c(C2=Nn3c(nnc3-c3cc(OC)ccc3OC)SC2)c1,x,x,2%,1%,x,x
Cc1ccc(-n2c(=O)c3c(c4cc(C)ccc4n3C)n(CC(=O)N3CCCC3)c2=O)cc1,x,i,x,x,x,u
O[C@@H]1CCN2Cc3ccccc3N=C12,x,x,-7%,-2%,x,x
COc1ccccc1N1CCN(S(=O)(=O)CCNC(=O)c2ccco2)CC1,x,i,x,x,x,i
S=C(NCCCCN(Cc1ccc(Cl)cc1)c1ccc(Br)cn1)NCCCc1cnc[nH]1,x,i,x,x,x,u
S=c1[nH]nc(Cn2nnc3ccccc32)n1-c1ccc(Cl)cc1,0%,i,-2%,u,4%,i
COc1ccc(NC(=O)Cn2nnc(-c3ccccc3NS(=O)(=O)c3ccc(OC)cc3)n2)cc1,u,u,-7%,-4%[10 µM],14%,u
COC(=O)Nc1nc(-c2ccccc2)c(C(=O)c2ccc(Cl)cc2)s1,1µM*,0.58µM*,8%,0%,1.3µM*,1µM*
O=C(NCCS(=O)(=O)N1CCCC1)c1ccccc1,0%,i,x,x,-222%,i
C/C(=C\c1ccccc1F)C(=O)c1c(C)cc(C)[nH]c1=O,-39%,i,-4%,-17%,-1%,i
Cc1occc1C(=O)N/N=C/c1ccccn1,10%,i,-26%,10µM*,16%,u
Cc1ccc(NC(=O)Cn2c(=O)n(Cc3ccco3)c(=O)c3oc4ccccc4c32)cc1C,x,i,x,x,x,i
COc1ccc(OC)c(CCNC(=O)Cn2nc(C)c3c(C)n(-c4ccc(C)cc4)nc3c2=O)c1,-2%,8.2µM*,u,23%,-24%,u
COc1cc(CNc2ncnc3c2ncn3[C@H]2CN(Cc3ccc(-c4ccccc4)cc3)C[C@@H](CO)O2)cc(OC)c1OC,x,i,x,x,x,u
Cc1cc(C(=O)NC2CCCc3c2cnn3-c2ccc(C)c(C)c2)n(C)n1 (stereo not drawn),3%,u,0.0079µM*,u,-2%,u
O=C(Nc1ccc(S(=O)(=O)Nc2ccc(F)cc2)cc1)c1ccc(CN2CCOCC2)cc1,u,u,u,u,u,3.7µM*

# High-throughput results deposited in PubChem BioAssay by National Center for Advancing Translational Sciences (NCATS).
